Experimental data from PubChem BioAssay (Tox21).
Results filed as inconclusive are left out. Active and inactive are the calls of the source. Unless noted, calls come from the whole dose curve.

Tests used:
[1] = Nuclear factor erythroid 2-related factor 2/antioxidant responsive element (Nrf2/ARE) small molecule agonists: qHTS cell viability counter screen in human keratinocytes (AID 1919968; active = well fitted curve in the direction sought with a large enough effect in the repeat runs; an effect the other way counts as inactive or inconclusive; note: nearly all actives have a fitted effect of over 55% in size)
Summary of the method: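 Cytotoxicity was multiplexed with the Nrf2/ARE luciferase assay in the same wells. Stably transfected HaCaT keratinocytes were treated with test compounds for 23 h at 37 C. Cell viability was then measured by CellTiter-Fluor fluorescence.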

[2] = Nuclear factor erythroid 2-related factor 2/antioxidant responsive element (Nrf2/ARE) small molecule agonists: luciferase reporter gene qHTS assay in human keratinocytes (AID 1919969); note: nearly all actives have a fitted effect of over 35% in size
[3] = biological target: Gonadotropin-releasing hormone receptor (Homo sapiens) (UniProt P30968); assay: Human gonadotropin-releasing hormone receptor (GnRHR) small molecule agonists, calcium flux assay in GnRHR-HEK293 cells (AID 1920063); note: nearly all actives have a fitted effect of over 35% in size
Sequence of Gonadotropin-releasing hormone receptor (Homo sapiens) (P30968 whole entry, looked up): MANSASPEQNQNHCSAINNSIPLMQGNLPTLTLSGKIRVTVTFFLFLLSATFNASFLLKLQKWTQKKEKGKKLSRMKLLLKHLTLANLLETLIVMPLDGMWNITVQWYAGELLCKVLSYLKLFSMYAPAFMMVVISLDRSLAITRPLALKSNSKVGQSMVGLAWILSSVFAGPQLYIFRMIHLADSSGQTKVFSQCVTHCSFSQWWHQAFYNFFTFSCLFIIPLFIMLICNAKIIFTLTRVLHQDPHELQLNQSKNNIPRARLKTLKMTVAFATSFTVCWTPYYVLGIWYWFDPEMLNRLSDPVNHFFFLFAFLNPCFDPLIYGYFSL
Summary of the method: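 Agonist activity was measured as intracellular calcium flux in HEK293 cells engineered to stably express human GnRHR. After dye loading for 1 hour at 37 C, compounds in DMSO were added and fluorescence was followed for 3 minutes.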

[4] = biological target: KiSS-1 receptor (Homo sapiens) (UniProt Q969F8); assay: Human kisspeptin (KISS1R) small molecule agonists, calcium flux assay in KISS1R-HEK293 cells (AID 1920064; active = well fitted curve in the direction sought with a large enough effect in the repeat runs; an effect the other way counts as inactive or inconclusive)
Sequence of KiSS-1 receptor (Homo sapiens) (Q969F8 whole entry, looked up): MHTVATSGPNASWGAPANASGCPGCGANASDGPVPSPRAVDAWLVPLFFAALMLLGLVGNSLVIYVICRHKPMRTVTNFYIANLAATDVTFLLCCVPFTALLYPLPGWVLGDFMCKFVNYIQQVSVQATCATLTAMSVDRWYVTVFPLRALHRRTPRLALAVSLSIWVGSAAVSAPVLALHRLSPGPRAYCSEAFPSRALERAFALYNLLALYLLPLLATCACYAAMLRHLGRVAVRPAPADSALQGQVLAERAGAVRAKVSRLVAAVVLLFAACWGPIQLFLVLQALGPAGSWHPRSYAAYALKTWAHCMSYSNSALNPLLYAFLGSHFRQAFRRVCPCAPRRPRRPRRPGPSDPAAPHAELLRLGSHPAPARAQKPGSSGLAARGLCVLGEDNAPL
Summary of the method: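 Agonist activity is monitored as intracellular calcium rise in engineered HEK293 cells carrying human KISS1R. Cells are dye-loaded for 1 h at 37 C before compound addition, and fluorescence is recorded for 3 min.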

[5] = G protein-coupled receptor (GPCR) small molecule agonists, calcium flux assay: HEK293 wild type cell line counter screen (AID 1920065)
Summary of the method: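 Seed cells, incubate 18 h (37 C, 5% CO2); add calcium dye, 1 h at 37 C; pin-transfer compounds, ATP control or DMSO; read fluorescence 480/540 nm each second for 3 min.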

[6] = p53 small molecule agonists, cell-based qHTS assay with human liver microsomes (AID 1963577)
Summary of the method: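 p53RE-bla reporter cells were pre-incubated 5 h at 37 C, then treated with compounds plus human liver microsomes (0.5 mg/mL final) and NADPH (0.5 mg/mL final) for 16 h at 37 C. Beta-lactamase activity was read by LiveBLAzer fluorescence after 2 h at room temperature.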

[7] = p53 small molecule agonists, cell-based qHTS assay with rat liver microsomes (AID 1963578)
Summary of the method: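 p53RE-bla cells were exposed to compounds together with rat liver microsomes (0.5 mg/mL final) and NADPH (0.5 mg/mL final) for 16 h at 37 C, then read by LiveBLAzer beta-lactamase fluorescence after 2 h at room temperature.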

[8] = p53 small molecule agonists, cell-based qHTS assay with human liver microsomes: qHTS cell viability counter screen (AID 1963579); note: nearly all actives have a fitted effect of over 45% in size
Summary of the method: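 p53RE-bla cells (4,000/well) were pre-incubated 5 h at 37 C, then given compounds in DMSO plus human liver microsomes (0.5 mg/mL final) and NADPH (0.5 mg/mL final) for 16 h at 37 C. Viability was read by CellTiter-Glo luminescence.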

[9] = p53 small molecule agonists, cell-based qHTS assay: qHTS cell viability counter screen (AID 1963581); note: nearly all actives have a fitted effect of over 45% in size
Summary of the method: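 Viability was counter-screened in parallel with the p53 agonist reporter by measuring intracellular ATP luminescence in the same HCT-116 p53RE-bla wells after 16 h compound treatment at 37 C.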

[10] = biological target: 5-hydroxytryptamine receptor 2A (Homo sapiens) (UniProt P28223); assay: 5-hydroxytryptamine receptor 2A (HTR2A) small molecule antagonists, cell-based qHTS assay (AID 1963586); note: nearly all actives have a fitted effect of over 45% in size
Sequence of 5-hydroxytryptamine receptor 2A (Homo sapiens) (P28223 whole entry, looked up): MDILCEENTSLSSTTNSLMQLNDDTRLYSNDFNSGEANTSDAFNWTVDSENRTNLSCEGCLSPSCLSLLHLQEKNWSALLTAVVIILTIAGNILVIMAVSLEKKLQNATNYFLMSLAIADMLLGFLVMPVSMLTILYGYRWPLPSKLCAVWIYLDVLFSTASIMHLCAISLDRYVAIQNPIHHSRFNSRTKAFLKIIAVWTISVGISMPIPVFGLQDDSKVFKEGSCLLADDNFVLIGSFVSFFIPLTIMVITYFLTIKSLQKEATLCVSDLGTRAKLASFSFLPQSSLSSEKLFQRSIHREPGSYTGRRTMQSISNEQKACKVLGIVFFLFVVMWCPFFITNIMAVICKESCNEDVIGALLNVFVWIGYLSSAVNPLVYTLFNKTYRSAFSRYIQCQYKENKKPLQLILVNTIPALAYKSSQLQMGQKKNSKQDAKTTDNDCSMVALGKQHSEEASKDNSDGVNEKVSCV
Summary of the method: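 CHO cells stably expressing human HTR2A were plated for 18 h at 37 C, then loaded with calcium dye for 1 h. Compounds were preincubated 5 min at room temperature before DOI (4 nM solution) was added. Kinetic fluorescence was read for 3 min.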

[11] = biological target: Muscarinic acetylcholine receptor M1 (Homo sapiens) (UniProt P11229); assay: Cholinergic receptor muscarinic 1 (CHRM1) small molecule agonists, cell-based qHTS assay (AID 1963589); note: nearly all actives have a fitted effect of over 35% in size
Sequence of Muscarinic acetylcholine receptor M1 (Homo sapiens) (P11229 whole entry, looked up): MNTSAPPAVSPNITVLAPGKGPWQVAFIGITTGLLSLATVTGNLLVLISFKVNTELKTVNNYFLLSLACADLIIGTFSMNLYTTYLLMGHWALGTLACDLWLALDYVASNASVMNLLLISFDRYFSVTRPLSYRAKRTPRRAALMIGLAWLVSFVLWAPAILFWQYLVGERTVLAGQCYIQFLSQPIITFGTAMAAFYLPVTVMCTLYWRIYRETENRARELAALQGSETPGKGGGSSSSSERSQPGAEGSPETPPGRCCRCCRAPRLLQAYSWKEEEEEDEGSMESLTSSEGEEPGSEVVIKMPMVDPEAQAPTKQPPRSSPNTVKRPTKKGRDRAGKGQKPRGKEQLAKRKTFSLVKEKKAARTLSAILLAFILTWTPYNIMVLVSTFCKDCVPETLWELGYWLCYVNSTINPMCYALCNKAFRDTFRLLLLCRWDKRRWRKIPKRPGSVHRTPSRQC
Summary of the method: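 Cells were plated and incubated 18 h at 37 C/5% CO2, loaded with calcium dye for 1 h at 37 C, then treated with compounds in DMSO. Fluorescence was recorded kinetically at 1 sec intervals.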

[12] = cAMP Responsive Elements (CRE) small molecule agonists, cell-based qHTS assay (AID 1963590)
Summary of the method: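 Cells carrying a CRE-driven beta-lactamase reporter (HEK 293T) are seeded, incubated overnight (18 h), and treated with test compounds for 3 h at 37 C; reporter activity is then detected with a FRET substrate after 2 h at room temperature.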

[13] = cAMP Responsive Elements (CRE) small molecule antagonists, cell-based qHTS assay (AID 1963591; active = well fitted inhibition curve with a large enough effect in the signal ratio in the repeat runs, not every such curve was filed as active; the % refers to the signal ratio)
Summary of the method: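 Cells (CRE-bla HEK 293T, DMEM with 10% dialyzed FBS and 25 mM HEPES) are seeded and incubated 18 h. Compounds are added with NKH477 agonist at 0.25 uM final for 3 h, then FRET substrate for 2 h.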

[14] = biological target: Beta-2 adrenergic receptor (Homo sapiens) (UniProt P07550); assay: Adrenergic beta2 receptor (ADRB2) small molecule antagonists, cell-based qHTS assay (AID 1963592); note: series mostly up to about 92 µM; nearly all actives have a fitted effect of over 50% in size
Sequence of Beta-2 adrenergic receptor (Homo sapiens) (P07550 whole entry, looked up): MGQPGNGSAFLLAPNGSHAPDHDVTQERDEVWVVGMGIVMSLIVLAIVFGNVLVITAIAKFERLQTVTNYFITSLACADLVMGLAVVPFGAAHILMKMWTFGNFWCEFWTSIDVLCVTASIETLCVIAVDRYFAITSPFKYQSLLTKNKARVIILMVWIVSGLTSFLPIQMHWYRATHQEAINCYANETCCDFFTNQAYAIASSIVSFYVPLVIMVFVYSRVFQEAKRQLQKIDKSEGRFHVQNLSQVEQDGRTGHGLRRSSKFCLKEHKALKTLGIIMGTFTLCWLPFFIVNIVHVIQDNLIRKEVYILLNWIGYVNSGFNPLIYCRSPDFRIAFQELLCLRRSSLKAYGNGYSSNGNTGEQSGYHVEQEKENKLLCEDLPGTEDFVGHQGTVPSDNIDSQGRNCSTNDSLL
Summary of the method: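 Assay format: CHO-ADRB2 cells, 18-20hr seeding at 37C/5% CO2, then compound plus 1nM isoproterenol agonist mix for 0.5hr RT. Homogeneous time-resolved fluorescence cAMP detection after 1hr, expressed as 665/615 nm ratio.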

[15] = biological target: Beta-2 adrenergic receptor (Homo sapiens) (UniProt P07550); assay: Adrenergic beta2 receptor (ADRB2) small molecule agonists, cell-based qHTS assay (AID 1963593);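 note: CHO cells stably overexpressing human ADRB2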
Summary of the method: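 CHO cells stably over-expressing ADRB2 were plated overnight at 37C, then dosed with compounds plus a stimulation mix containing 100uM IBMX and 25uM Ro-20-1724 for 0.5hr at room temperature. cAMP was measured by HTRF competition, 1hr.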

[16] = biological target: D(2) dopamine receptor (Homo sapiens) (UniProt P14416); assay: Dopamine D2 receptor (DRD2) small molecule agonists, cell-based qHTS assay (AID 1963594); note: nearly all actives have a fitted effect of over 35% in size
Sequence of D(2) dopamine receptor (Homo sapiens) (P14416 whole entry, looked up): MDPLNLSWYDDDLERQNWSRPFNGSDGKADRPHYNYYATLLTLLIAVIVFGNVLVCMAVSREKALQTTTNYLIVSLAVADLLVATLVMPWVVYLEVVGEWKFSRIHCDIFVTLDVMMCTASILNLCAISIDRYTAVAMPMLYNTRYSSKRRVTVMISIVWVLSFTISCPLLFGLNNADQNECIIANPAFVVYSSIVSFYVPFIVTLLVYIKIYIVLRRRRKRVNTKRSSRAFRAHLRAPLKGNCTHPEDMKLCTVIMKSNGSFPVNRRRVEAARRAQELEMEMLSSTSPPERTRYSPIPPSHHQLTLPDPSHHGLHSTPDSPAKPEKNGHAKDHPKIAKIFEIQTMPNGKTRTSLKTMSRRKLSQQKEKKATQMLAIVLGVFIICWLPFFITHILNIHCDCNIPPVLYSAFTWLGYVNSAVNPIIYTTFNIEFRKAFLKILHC
Summary of the method: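 HEK293 cells stably expressing DRD2 were cultured 24 h at 37 C, then given Ro20-1724 (0.1 mM final) and compounds for 10 min at room temperature. NKH477 (200nM) was then added for 30 min. cAMP was read by HTRF.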

[17] = p53 small molecule agonists, cell-based qHTS assay (AID 1963582; active = well fitted activation curve with a large enough effect in the signal ratio in the repeat runs, not every such curve was filed as active; the % refers to the signal ratio)
Summary of the method: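 Cells carrying a p53-responsive bla reporter are treated with test compounds for 16 h at 37 C; beta-lactamase activity is then detected with LiveBLAzer B/G FRET substrate after 2 h at room temperature.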

[18] = biological target: 5-hydroxytryptamine receptor 2A (Homo sapiens) (UniProt P28223); assay: 5-hydroxytryptamine receptor 2A (HTR2A) small molecule agonists, cell-based qHTS assay (AID 1963587); note: nearly all actives have a fitted effect of over 30% in size
Summary of the method: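 HTR2A-CHO cells, plated 18 h at 37 C/5% CO2, dye-loaded 1 h at 37 C; compounds in DMSO added by pin tool (agonist mode). Intracellular calcium flux read as kinetic fluorescence on FDSS over 2 min at 1 s intervals.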

[19] = biological target: Muscarinic acetylcholine receptor M1 (Homo sapiens) (UniProt P11229); assay: Cholinergic receptor muscarinic 1 (CHRM1) small molecule antagonists, cell-based qHTS assay (AID 1963588); note: nearly all actives have a fitted effect of over 40% in size; note: potency is the fitted concentration of half-maximal effect
Summary of the method: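 Compounds were tested at 15 concentrations in three independent runs. Dye-loaded CHRM1-CHO cells were exposed 5 min at room temperature before stimulation by acetylcholine added at 50nM. Intracellular calcium was read kinetically on FDSS for 3 min.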

[20] = biological target: D(2) dopamine receptor (Homo sapiens) (UniProt P14416); assay: Dopamine D2 receptor (DRD2) small molecule antagonists, cell-based qHTS assay (AID 1963595; active = well fitted inhibition curve with a large enough effect in the signal ratio in the repeat runs, with a control signal flat; the % refers to the signal ratio)
Summary of the method: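 DRD2-HEK293; 0.1 mM Ro20-1724; cpd 10 min RT; NKH477 200 nM + quinpirole 12 nM, 30 min RT; HTRF cAMP (cAMP-d2/anti-cAMP cryptate), 665/620 nm ratio after 1 h.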

Measured: Potency

CC(=O)c1ccccc1N
not listed: [17] | [18] | [19] | [20]
inactive: all other assays above

Cc1cccc(N(C)C)c1
not listed: [8] | [16]
inactive: all other assays above

C[C@H]1C[C@@H](O)CC(C)(C)C1
not listed: [8] | [15]
inactive: all other assays above

O=C[C@H](O)[C@@H](O)[C@H](O)[C@H](O)CO
not listed: [8] | [20]
inactive: all other assays above

O=Cc1cc2ccccc2o1
not listed: [8] | [13]
inactive: all other assays above

O=[N+]([O-])c1ccccc1CCO
active: [19] 1.1 nM
not listed: [9] | [15] | [20]
inactive: all other assays above

CCCO
not listed: [17] | [19]
inactive: all other assays above

O=c1n(CCO)c(=O)n(CCO)c(=O)n1CCO
not listed: [8]
inactive: all other assays above

CC(C)S
not listed: [10] | [14] | [15] | [19]
inactive: all other assays above

C[n+]1ccn(Cc2ccccc2)c1
not listed: [8]
inactive: all other assays above

Cc1ccccc1OCC(O)CO (stereo not given)
not listed: [8]
inactive: all other assays above

Cc1cc(N)n(-c2ccccc2)n1
not listed: [8] | [15]
inactive: all other assays above

CO[Si](CCCNCCC[Si](OC)(OC)OC)(OC)OC
not listed: [9]
inactive: all other assays above

C=CC(O)CCCCC (stereo not given)
not listed: [8] | [16]
inactive: all other assays above

COC(=O)N[C@H](C(=O)N[C@@H](Cc1ccccc1)[C@@H](O)CN(Cc1ccc(-c2ccccn2)cc1)NC(=O)[C@@H](NC(=O)OC)C(C)(C)C)C(C)(C)C
not listed: [8]
inactive: all other assays above
